Assay results taken from PubChem BioAssay AID1159580 (chemical genetic matrix, 2015).
Hit rate of the full screen: of about 5,500 compounds, about 2,000 (36%) were called active. Inconclusive results (about 18%) are left out. No stated cut-off is given here; in the data, active means normalized growth mostly below about 0.91 (no sharp cut-off); inconclusive means no clear call, values can overlap the other calls; inactive means mostly above about 0.92. This is one part of the list.

Assay: chemical genetic growth profiling, strain panel (AID 1159580);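 further: tested at 20 µM; growth read once vehicle control cultures reached saturation at 30 °C; 1 = growth at the plate median or of vehicle wells; lower values mean less growth of the strain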
Conditions: S. cerevisiae deletion strains, growth OD
[1] = locus YHR030C, strain SLT2, active compounds read low
[2] = locus YHR079C, strain IRE1, active compounds read low
[3] = locus YJL095W, strain BCK1, active compounds read low
[4] = locus YJR066W, strain TOR1, active compounds read low
[5] = locus YLR113W, strain HOG1, active compounds read low
[6] = locus YNL183C, strain NPR1, active compounds read low
[7] = locus YOR231W, strain MKK1, active compounds read low
[8] = locus YPL256C, strain CLN2, active compounds read low

Measured: normalized growth

N#C/C(=N/Nc1ccc(F)cc1)C(=O)c1ccccc1
inactive: locus YDL132W, strain cdc53, active compounds read low 0.906 | locus YDL214C, strain PRR2, active compounds read low 0.913 | locus YDR477W, strain SNF1, active compounds read low 0.756 | locus YER123W, strain YCK3, active compounds read low 0.794 | locus YER133W, strain GLC7, active compounds read low 0.885 | locus YFR019W, strain FAB1, active compounds read low 0.913 | locus YGR040W, strain KSS1, active compounds read low 0.693 | locus YGR052W, strain FMP48, active compounds read low 0.98 | locus YGR092W, strain DBF2, active compounds read low 0.769 | [2] 0.826 | locus YHR082C, strain KSP1, active compounds read low 0.762 | locus YHR205W, strain SCH9, active compounds read low 0.799 | [3] 0.731 | locus YJL128C, strain PBS2, active compounds read low 0.942 | locus YJL157C, strain FAR1, active compounds read low 0.907 | locus YJR066W, strain TOR1 (second series), active compounds read low 0.836 | [4] 0.654 | locus YKL048C, strain ELM1, active compounds read low 0.895 | locus YKL067W, strain YNK1, active compounds read low 0.872 | locus YKL101W, strain HSL1, active compounds read low 0.839 | locus YKL203C, strain TOR2, active compounds read low 0.883 | locus YLR133W, strain CKI1, active compounds read low 0.815 | locus YLR403W, strain SFP1, active compounds read low 0.721 | locus YML070W, strain DAK1, active compounds read low 0.854 | locus YMR205C, strain PFK2 (second series), active compounds read low 0.821 | locus YNL020C, strain ARK1, active compounds read low 0.819 | [6] 0.657 | locus YNL307C, strain MCK1 (second series), active compounds read low 0.795 | locus YOL136C, strain PFK27, active compounds read low 0.885 | locus YOR061W, strain CKA2, active compounds read low 0.849 | locus YOR119C, strain RIO1, active compounds read low 0.783 | [7] 0.736 | locus YPL031C, strain PHO85, active compounds read low 0.701 | locus YPL153C, strain RAD53, active compounds read low 0.757
active: locus YAR019C, strain CDC15, active compounds read low 0.853 | locus YBL105C, strain PKC1, active compounds read low 0.855 | locus YBR135W, strain CKS1, active compounds read low 0.842 | locus YBR136W, strain MEC1, active compounds read low 0.844 | locus YBR160W, strain CDC28, active compounds read low 0.862 | locus YDL017W, strain CDC7, active compounds read low 0.858 | locus YDL028C, strain MPS1, active compounds read low 0.859 | locus YDL101C, strain DUN1, active compounds read low 0.903 | locus YDL108W, strain KIN28, active compounds read low 0.859 | locus YDR052C, strain DBF4, active compounds read low 0.84 | locus YDR054C, strain cdc34, active compounds read low 0.853 | locus YDR226W, strain ADK1, active compounds read low 0.832 | locus YFL009W, strain cdc4, active compounds read low 0.842 | locus YFL029C, strain CAK1, active compounds read low 0.841 | locus YFR003C, strain YPI1, active compounds read low 0.854 | locus YFR028C, strain CDC14, active compounds read low 0.855 | [1] 0.704 | locus YIL147C, strain SLN1, active compounds read low 0.842 | locus YJR016C, strain ILV3, active compounds read low 0.84 | locus YKL193C, strain SDS22, active compounds read low 0.873 | [5] 0.804 | locus YMR001C, strain CDC5, active compounds read low 0.841 | locus YMR277W, strain FCP1, active compounds read low 0.85 | locus YNL006W, strain LST8, active compounds read low 0.853 | locus YNL161W, strain CBK1, active compounds read low 0.863 | locus YNL207W, strain RIO2, active compounds read low 0.83 | locus YNL222W, strain SSU72, active compounds read low 0.87 | locus YOL078W, strain AVO1, active compounds read low 0.852 | locus YOR329C, strain SCD5, active compounds read low 0.868 | locus YPL204W, strain HRR25, active compounds read low 0.653 | locus YPL209C, strain IPL1, active compounds read low 0.876 | [8] 0.747 | locus YPR025C, strain CCL1, active compounds read low 0.863 | locus YPR106W, strain ISR1, active compounds read low 0.886 | locus YPR111W, strain DBF20, active compounds read low 0.862 | strain NNK1, active compounds read low 0.883 | strain TSCII, active compounds read low 0.844

O=C(NC(=O)c1ccccc1Cl)Nc1ccc(OC(F)(F)F)cc1
inactive: locus YAL021C, strain ccr4, active compounds read low 1.05 | locus YAL026C, strain drs2, active compounds read low 1.02 | locus YAL030W, strain snc1, active compounds read low 1.03 | locus YBL061C, strain skt5, active compounds read low 1.02 | locus YBR009C, strain hhf1, active compounds read low 0.999 | locus YBR023C, strain chs3, active compounds read low 1.04 | locus YBR171W, strain sec66, active compounds read low 1.05 | locus YBR231C, strain swc5, active compounds read low 1.06 | locus YBR279W, strain paf1, active compounds read low 1.01 | locus YCL011C, strain gbp2, active compounds read low 1.04 | locus YCL016C, strain dcc1, active compounds read low 1.04 | locus YCL061C, strain MRC1, active compounds read low 1.04 | locus YCL069W, strain vba3, active compounds read low 1.04 | locus YCR088W, strain abp1, active compounds read low 1.03 | locus YDL005C, strain med2, active compounds read low 1.05 | locus YDL040C, strain nat1, active compounds read low 1.03 | locus YDR001C, strain nth1, active compounds read low 1.02 | locus YDR069C, strain doa4, active compounds read low 1.06 | locus YDR137W, strain rgp1, active compounds read low 1.06 | locus YDR159W, strain sac3, active compounds read low 1.04 | locus YDR195W, strain ref2 1.11 | locus YDR297W, strain sur2, active compounds read low 1.03 | locus YDR334W, strain swr1, active compounds read low 1.04 | locus YDR335W, strain msn5, active compounds read low 1.04 | locus YDR392W, strain spt3, active compounds read low 1.01 | locus YEL003W, strain gim4, active compounds read low 1.03 | locus YEL037C, strain rad23, active compounds read low 1.03 | locus YEL061C, strain CIN8 (second series), active compounds read low 1.03 | locus YER015W, strain faa2, active compounds read low 1.02 | locus YER016W, strain bim1, active compounds read low 1.03 | locus YER111C, strain swi4, active compounds read low 1.04 | locus YER155C, strain BEM2 (second series), active compounds read low 1.07 | locus YFR010W, strain ubp6, active compounds read low 1.03 | locus YGL167C, strain pmr1, active compounds read low 1.03 | locus YGL173C, strain kem1, active compounds read low 1.05 | locus YGL227W, strain vid30, active compounds read low 1.03 | locus YGL240W, strain doc1, active compounds read low 1.04 | locus YGL253W, strain hxk2, active compounds read low 1.03 | locus YHR013C, strain ard1, active compounds read low 1.09 | locus YHR027C, strain rpn1, active compounds read low 1.04 | [1] 1.07 | [2] 1.07 | locus YHR142W, strain chs7, active compounds read low 1.01 | locus YJL092W, strain hpr5, active compounds read low 1.03 | locus YJL095W, strain BCK1 (second series), active compounds read low 1.02 | [3] 1.06 | locus YJL115W, strain asf1, active compounds read low 1.03 | locus YJL129C, strain trk1, active compounds read low 1.08 | locus YJL154C, strain vps35, active compounds read low 1.04 | locus YJL164C, strain tpk1, active compounds read low 1.02 | locus YJL166W, strain qcr8, active compounds read low 1.05 | locus YJL187C, strain SWE1, active compounds read low 1.03 | [4] 0.971 | locus YKL160W, strain elf1, active compounds read low 1.05 | locus YKR026C, strain gcn3, active compounds read low 1.04 | locus YKR091W, strain srl3, active compounds read low 1.03 | locus YLL001W, strain dnm1, active compounds read low 1.06 | locus YLL026W, active compounds read low 1.02 | locus YLL041C, strain sdh2, active compounds read low 1.03 | locus YLR027C, strain aat2, active compounds read low 1.04 | [5] 1.07 | locus YLR221C, strain rsa3, active compounds read low 1.05 | locus YLR258W, strain gsy2, active compounds read low 1.02 | locus YLR262C, strain YPT6 (second series), active compounds read low 1.06 | locus YLR320W, strain mms22, active compounds read low 1.06 | locus YLR342W, strain FKS1, active compounds read low 1.04 | locus YLR357W, strain rsc2, active compounds read low 1.07 | locus YLR370C, strain arc18, active compounds read low 1.04 | locus YLR384C, strain iki3, active compounds read low 1.03 | locus YML120C, strain ndi1, active compounds read low 1.03 | locus YMR058W, strain fet3, active compounds read low 1.03 | locus YMR125W, strain sto1, active compounds read low 1.06 | locus YMR129W, active compounds read low 1.03 | locus YMR205C, strain PFK2, active compounds read low 1.07 | locus YMR231W, strain pep5, active compounds read low 1.03 | locus YNL071W, strain lat1, active compounds read low 1.05 | [6] 0.985 | locus YNL209W, strain ssb2, active compounds read low 1.03 | locus YNL248C, strain rpa49, active compounds read low 1.07 | locus YNL322C, strain KRE1 (second series), active compounds read low 1.05 | locus YNR049C, strain mso1, active compounds read low 1.03 | locus YOR001W, strain rrp6, active compounds read low 1.01 | locus YOR070C, strain gyp1, active compounds read low 1.05 | locus YOR080W, strain dia2, active compounds read low 1.05 | locus YOR083W, strain WHI5, active compounds read low 1.05 | locus YOR106W, strain vam3, active compounds read low 1.07 | [7] 1.07 | locus YOR265W, strain rbl2, active compounds read low 1.03 | locus YOR270C, strain vph1, active compounds read low 1.1 | locus YOR290C, strain snf2, active compounds read low 1.07 | locus YPL051W, strain arl3, active compounds read low 1.07 | locus YPL078C, strain atp4, active compounds read low 1.06 | locus YPL106C, strain sse1, active compounds read low 1.02 | locus YPL240C, strain hsp82, active compounds read low 1.01 | [8] 1.11
